# Source: PubChem
# RecA intein inh = Mtb RecA intein splicing inhibitors, primary screen, biochemical, fluorescence, HTS | 290,000 compounds, 0.75% hits | cell-free RecA intein splicing | inhibition, % (concentration not given with the values); in the data active = inhibition above about 30%
# FBA Mtb inh = Mtb FBA enzyme inhibitors, primary screen, biochemical, fluorescence, strain H37Rv | purified M. tuberculosis FBA, fluorescence read-out | inhibition, % at 1 µM | 360,000 compounds, 2.3% hits
# GDH-TPI counter-1 = GDH-TPI coupling enzyme inhibitors, primary screen, artefact control for M. tuberculosis FBA inhibitor project, biochemical, absorbance, full deck; GDH-TPI coupled enzyme counterscreen, NADH absorbance; AID 588335, 2011; inhibition, % at 4.8 µM; 360,000 compounds, 1.2% hits; in the data active = inhibition above about 30%
# Mtb UGM inh = M. tuberculosis UGM enzyme inhibitors, primary screen, biochemical, fluorescence polarization, single point; UDP-galactopyranose mutase (Mycobacterium tuberculosis (strain ATCC 25618 / H37Rv)), …; purified UGM, fluorescence polarization probe displacement; inhibition, % at 10 µM; 320,000 compounds, 0.06% hits; in the data active = inhibition above about 10%, passing the limit was not always enough
# Rv3671c inh = Rv3671c serine protease inhibitors, primary screen, biochemical, fluorescence polarization, M. tuberculosis H37Rv | P9WHR9 | inhibition, % at 5.96 µM | 320,000 compounds, 0.048% hits; in the data active = inhibition above about 38%;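 also: extracellular domain of Rv3671c used as enzyme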
# Target sequence (P9WHR9 whole entry, looked up, the tested form may be a part): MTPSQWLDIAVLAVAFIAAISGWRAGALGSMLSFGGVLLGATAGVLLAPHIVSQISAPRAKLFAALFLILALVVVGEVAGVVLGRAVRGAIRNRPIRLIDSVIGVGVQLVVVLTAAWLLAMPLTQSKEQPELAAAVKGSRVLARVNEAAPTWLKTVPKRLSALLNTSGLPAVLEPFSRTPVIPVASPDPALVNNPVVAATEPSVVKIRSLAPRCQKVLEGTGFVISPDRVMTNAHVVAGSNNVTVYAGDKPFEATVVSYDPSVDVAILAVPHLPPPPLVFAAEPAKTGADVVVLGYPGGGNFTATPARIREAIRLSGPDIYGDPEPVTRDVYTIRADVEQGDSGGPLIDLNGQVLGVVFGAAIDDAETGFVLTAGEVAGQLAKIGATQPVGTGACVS
# Mtb betalactam = beta-lactam sensitization of Mtb H37Rv, H37Rv; M. tuberculosis H37Rv growth with meropenem, percent inhibition; inhibition, % at 25 µM; 330,000 compounds, 0.27% hits; AID 434955, 2010; call rule not given here;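 also: growth measured after seven days incubation then overnight dye step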
# Mtb FBA confirm = M. tuberculosis aldolase blockers, biochemical, fluorescence, strain H37Rv, confirmation; shares compounds with FBA Mtb inh; purified M. tuberculosis FBA, fluorescence read-out; inhibition, % at 1 µM; 5,600 compounds, 78% hits; AID 651616, 2012
# GDH-TPI counter-2 = GDH-TPI coupling enzyme inhibitors, artefact control for M. tuberculosis FBA inhibitor project, biochemical, fluorescence, high throughput | shares compounds with FBA Mtb inh | GDH-TPI coupled enzyme counterscreen | inhibition, % at 1 µM | 5,600 compounds, 81% hits; in the data active = inhibition above about 10%
# A number is an active result; i = inactive; ? = inconclusive; nt = no result shown; + = active, no number. Only some compounds are listed: those with a hit (about 4% of all), similar ones and a draw of the others. Rule as the data show it, unless noted: active = inhibition above about 27%; inactive = the rest.
SMILES,RecA intein inh,FBA Mtb inh,GDH-TPI counter-1,Mtb UGM inh,Rv3671c inh,Mtb betalactam,Mtb FBA confirm,GDH-TPI counter-2
CN(C)c1ccc(-c2ccnc3c2CC(C)(C(=O)NCc2ccncc2)O3)cc1 (configuration not stated),nt,60,34,nt,nt,nt,178,145
N=c1c(C(=O)NC2CCCCC2)cc2c(=O)n3ccccc3nc2n1Cc1ccccc1,i,55,i,?,i,i,167,134
c1ccc(CNCCc2ccc3c(c2)OCO3)nc1,i,i,i,i,i,i,nt,nt
c1ccc(C2CC(c3cccs3)=NN2c2ccccc2)cc1 (configuration not stated),i,87.0,i,i,i,i,170.6,119.0
O=S(=O)(NCc1ccc(F)cc1)c1ccc(-n2cccn2)cc1,i,i,i,i,i,i,nt,nt
COc1cc2oc(=O)c(Br)c(C)c2c(OC)c1OC,nt,i,i,i,i,i,nt,nt
O=C(CSCc1ccc([N+](=O)[O-])cc1)N/N=C/c1ccncc1,i,i,i,i,i,i,nt,nt
CCOc1ccc2[nH]c(=O)c(CN(Cc3ccco3)C(CC)c3nnnn3Cc3ccccc3)cc2c1 (configuration not stated),i,26.9,i,i,i,i,+,+
COc1ccc(CNC(=O)COc2cc3c(c4oc(=O)cc(C)c24)CCC(C)(C)O3)cc1OC,i,39,i,i,i,i,54,38
c1ccc(CNc2nc(Oc3ccncc3)c3sccc3n2)cc1,nt,39,i,nt,nt,nt,+,+
CCN(CC)CCNC(=O)c1ccccc1N,i,60,i,i,i,i,140,121
COc1ccc(OC)c(/C=C/C(=O)N2CCN(S(=O)(=O)c3ccc(C)cc3C)CC2)c1,nt,29,i,nt,i,i,i,i
COc1cc(NC(=O)CCc2c(C)[nH]c(=O)c(C#N)c2C)cc(OC)c1,i,i,i,i,i,i,nt,nt
O=c1oc(Nc2ccccc2Cl)nc2ccccc12,i,i,i,nt,nt,nt,nt,nt
CC(=O)c1cccc(NC(=O)CNC(=O)c2sc3ccccc3c2Cl)c1,i,i,i,i,i,i,nt,nt
COc1ccc(C2Nc3ccccc3C(=O)N2NS(=O)(=O)c2ccccc2)c(OC)c1 (configuration not stated),i,i,i,i,i,i,nt,nt
O=C(c1ccco1)N1CCN(C(=O)c2cnn(-c3ccc(F)cc3)c2-n2cccc2)CC1,nt,i,i,nt,nt,nt,nt,nt
COc1ccc(NC(=O)C2(C)Cc3c(-c4ccc5c(c4)OCO5)ccnc3O2)cn1 (configuration not stated),nt,42.2,i,nt,nt,nt,168.6,123.8
C[C@H](NC(=O)c1cc2c([nH]c3ccccc32)c(-c2ccccc2)n1)C(=O)O,i,36,i,i,i,i,141,108
COc1cc(/C=N/Nc2ccc(C(F)(F)F)cn2)ccc1O,i,i,i,i,i,i,nt,nt
Cc1ccc(Cn2c(N/N=C/c3ccncc3)nc3c2c(=O)n(C)c(=O)n3C)cc1,i,i,i,i,i,i,nt,nt
O=[N+]([O-])c1ccc2[nH]c(O)c(N=Nc3ccc(F)cc3)c2c1,i,i,i,i,i,i,nt,nt
O=c1cc(/C=C/c2c(F)cccc2Cl)[nH]c2ccccc12,i,45,i,i,i,i,53,33
COc1cc(NC(=O)Nc2ccc(Cl)c(Cl)c2)c(C(=O)O)cc1OC,i,104,i,i,i,i,49,47
CCCn1nnc(NC(=S)NC(=O)c2cccs2)n1,i,37.4,i,i,i,i,39.2,24.7
